Results as given in PubChem BioAssay (EPA / NIEHS).
Values joined by “and” are separate entries in the source; they are usually repeats but may differ in a detail not shown here. Equal values may be shown once. Inconclusive results are not listed. More than one record can exist for a structure, and the calls need not agree. Active and inactive are the calls of the source. Rule for the calls, unless noted: active = hit-call score of the fitted dose curve at least 0.9, where 1 is the maximum; inconclusive = response in the unintended direction; inactive = score below 0.9.

Columns and labels:
[1] = target: Estrogen receptor (Homo sapiens) (UniProt P03372); assay: OT_ERa_GFPERaERE_0120: Odyssey Thera (OT) 2-hour HeLa Transcription Induction Assay for Estrogen Receptor (AID 2283382)
Chain of Estrogen receptor (Homo sapiens) (P03372 whole entry, looked up): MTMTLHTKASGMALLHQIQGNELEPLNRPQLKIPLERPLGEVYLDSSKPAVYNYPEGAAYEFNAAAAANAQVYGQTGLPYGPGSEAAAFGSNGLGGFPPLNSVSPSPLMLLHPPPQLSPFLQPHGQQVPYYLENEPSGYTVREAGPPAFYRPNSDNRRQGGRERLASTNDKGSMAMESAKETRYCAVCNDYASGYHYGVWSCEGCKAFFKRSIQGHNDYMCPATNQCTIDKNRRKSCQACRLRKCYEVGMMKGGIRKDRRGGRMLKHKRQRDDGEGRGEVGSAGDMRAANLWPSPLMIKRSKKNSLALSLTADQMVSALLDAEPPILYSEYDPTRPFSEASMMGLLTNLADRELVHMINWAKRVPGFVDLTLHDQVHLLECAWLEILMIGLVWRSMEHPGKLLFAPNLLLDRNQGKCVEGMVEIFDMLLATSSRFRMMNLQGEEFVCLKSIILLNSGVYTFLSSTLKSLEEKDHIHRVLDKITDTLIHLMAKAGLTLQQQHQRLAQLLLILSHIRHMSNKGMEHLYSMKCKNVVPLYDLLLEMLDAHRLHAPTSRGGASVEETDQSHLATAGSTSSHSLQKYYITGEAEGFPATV
Outline: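 HeLa cells were dosed for 2 h, then GFP reporter induction was quantified by fluorescence microscopy with high-content image analysis. Gain of signal fitted against DMSO baseline.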

[2] = target: Bile acid receptor (Homo sapiens) (UniProt Q96RI1); assay: OT_FXR_FXRSRC1_0480: Odyssey Thera (OT) 8-hour HEK293T Protein-Complementation Assay for Farnesoid X receptor/SRC-1 Co-activator (AID 2283383)
Chain of Bile acid receptor (Homo sapiens) (Q96RI1 whole entry, looked up, the tested form may be a part): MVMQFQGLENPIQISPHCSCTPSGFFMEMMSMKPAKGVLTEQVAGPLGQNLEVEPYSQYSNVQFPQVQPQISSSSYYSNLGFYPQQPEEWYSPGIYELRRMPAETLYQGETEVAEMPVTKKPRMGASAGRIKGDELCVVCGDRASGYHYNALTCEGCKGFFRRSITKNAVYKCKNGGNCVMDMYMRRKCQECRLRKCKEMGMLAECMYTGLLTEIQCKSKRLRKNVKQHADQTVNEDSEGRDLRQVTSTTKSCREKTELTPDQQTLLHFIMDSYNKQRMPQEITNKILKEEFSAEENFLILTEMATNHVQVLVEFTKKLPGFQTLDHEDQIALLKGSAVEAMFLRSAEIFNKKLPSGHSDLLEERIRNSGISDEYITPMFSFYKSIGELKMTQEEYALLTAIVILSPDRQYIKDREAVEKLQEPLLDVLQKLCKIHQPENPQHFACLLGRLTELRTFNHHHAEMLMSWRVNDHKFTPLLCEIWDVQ
Outline: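 HEK293T protein-fragment complementation assay: FXR and SRC-1 coactivator are fused to reporter fragments, and their interaction restores a fluorescent reporter. Readout was taken 8 h after dosing, with gain of signal fit relative to DMSO.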

[3] = target: Bile acid receptor (Homo sapiens) (UniProt Q96RI1); assay: OT_FXR_FXRSRC1_1440: Odyssey Thera (OT) 24-hour HEK293T Protein-Complementation Assay for Farnesoid X receptor/SRC-1 Co-activator (AID 2283384)
Outline: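 HEK293T cells, 24 h after chemical dosing. FXR–SRC-1 coactivator interaction read as fluorescence from protein-fragment complementation of a split reporter. Gain of signal fitted against DMSO baseline.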

[4] = target: Retinoic acid receptor RXR-alpha (Homo sapiens) (UniProt P19793); assay: OT_NURR1_NURR1RXRa_0480: Odyssey Thera (OT) 8-hour HEK293T Protein Complementation Assay for Nurr1/retinoid X receptor (RXR) (AID 2283385)
Chain of Retinoic acid receptor RXR-alpha (Homo sapiens) (P19793 whole entry, looked up, the tested form may be a part): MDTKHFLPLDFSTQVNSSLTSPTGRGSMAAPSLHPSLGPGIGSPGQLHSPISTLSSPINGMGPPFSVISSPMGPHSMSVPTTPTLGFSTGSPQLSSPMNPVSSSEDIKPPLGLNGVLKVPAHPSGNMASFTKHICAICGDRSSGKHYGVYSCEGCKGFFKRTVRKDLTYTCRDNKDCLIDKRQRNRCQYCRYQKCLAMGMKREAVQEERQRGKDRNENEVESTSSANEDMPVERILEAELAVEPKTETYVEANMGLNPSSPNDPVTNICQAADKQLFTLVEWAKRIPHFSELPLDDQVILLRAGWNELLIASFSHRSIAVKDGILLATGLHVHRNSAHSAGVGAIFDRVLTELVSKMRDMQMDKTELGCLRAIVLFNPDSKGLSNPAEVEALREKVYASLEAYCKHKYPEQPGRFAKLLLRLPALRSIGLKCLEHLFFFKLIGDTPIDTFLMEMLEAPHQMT
Outline: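 HEK293T cells expressing Nurr1 and RXRα fused to reporter fragments (protein-fragment complementation); fluorescence measured 8 h after dosing. Gain of signal fitted relative to DMSO.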

[5] = target: Retinoic acid receptor RXR-alpha (Homo sapiens) (UniProt P19793); assay: OT_NURR1_NURR1RXRa_1440: Odyssey Thera (OT) 24-hour HEK293T Protein Complementation Assay for Nurr1/retinoid X receptor (RXR) (AID 2283386)
Outline: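 HEK293T protein-fragment complementation of Nurr1 and RXRα fused to reporter fragments; compounds 24 h. Fluorescence gain from reconstituted reporter fitted versus DMSO.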

[6] = target: Peroxisome proliferator-activated receptor gamma (Homo sapiens) (UniProt P37231); assay: OT_PPARg_PPARgSRC1_0480: Odyssey Thera (OT) 8-hour Protein-Complementation Assay for Peroxisome Proliferator-activated Receptor Gamma / SRC-1 Co-activator (AID 2283387);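 note: nuclear to cytoplasmic split Venus YFP fluorescence ratio reporting PPARg SRC-1 interaction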
Chain of Peroxisome proliferator-activated receptor gamma (Homo sapiens) (P37231 whole entry, looked up, the tested form may be a part): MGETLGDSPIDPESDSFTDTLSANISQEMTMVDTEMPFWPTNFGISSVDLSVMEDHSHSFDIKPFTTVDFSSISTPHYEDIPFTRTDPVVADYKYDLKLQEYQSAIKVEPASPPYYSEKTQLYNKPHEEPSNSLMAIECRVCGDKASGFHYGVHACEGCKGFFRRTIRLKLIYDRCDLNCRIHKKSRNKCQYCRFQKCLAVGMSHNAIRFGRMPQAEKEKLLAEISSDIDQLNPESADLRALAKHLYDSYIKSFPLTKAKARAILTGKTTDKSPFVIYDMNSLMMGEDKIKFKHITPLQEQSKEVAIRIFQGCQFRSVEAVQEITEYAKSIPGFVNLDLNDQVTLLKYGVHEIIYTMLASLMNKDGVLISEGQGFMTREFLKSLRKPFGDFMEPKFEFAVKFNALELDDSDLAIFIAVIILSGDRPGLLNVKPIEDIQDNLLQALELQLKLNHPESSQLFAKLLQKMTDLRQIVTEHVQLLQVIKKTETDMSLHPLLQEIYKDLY
Outline: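 Protein-fragment complementation in HEK293T: Venus YFP halves (residues 1-158, 159-239, mutated to IFP1/IFP2) fused to PPARg/SRC-1. 8 h exposure; N/C ratio at 488 nm; DMSO negative control.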

[7] = target: Peroxisome proliferator-activated receptor gamma (Homo sapiens) (UniProt P37231); assay: OT_PPARg_PPARgSRC1_1440: Odyssey Thera (OT) 24-hour Protein-Complementation Assay for Peroxisome Proliferator-activated Receptor Gamma/ SRC-1 Co-activator (AID 2283388);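 note: nuclear to cytoplasmic ratio of reconstituted Venus YFP fluorescence in fixed imaged cells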
Outline: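 Cells carrying the PPARg/SRC-1 fragment-complementation reporter receive compound for 24 hours, are fixed and counterstained with Draq5, then imaged. Increased nuclear relative to cytoplasmic YFP fluorescence above DMSO baseline indicates binding activity.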

[8] = target: Estrogen receptor (Homo sapiens) (UniProt P03372); assay: OT_ERa_GFPERaERE_0480: Odyssey Thera (OT) 8-hour HeLa Transcription Induction Assay for Estrogen Receptor (AID 2283381; active = hit-call score of the fitted dose curve at least 0.9, where 1 is the maximum; inactive = score below 0.9)
Outline: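 HeLa cells expressing GFP reporter under estrogen response element, imaged 8 h after dosing. GFP induction quantified by high-content fluorescence microscopy image analysis; gain of signal fitted versus DMSO.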

[9] = target: Estrogen receptor beta (Homo sapiens) (UniProt Q92731); assay: OT_ER_ERbERb_1440: Odyssey Thera (OT) 24-hour HEK293T Protein-Complementation Assay for Estrogen Receptor-beta/-beta Homodimer (AID 2283380);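 note: scored as signal increase over DMSO baseline for both agonists and antagonists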
Chain of Estrogen receptor beta (Homo sapiens) (Q92731 whole entry, looked up, the tested form may be a part): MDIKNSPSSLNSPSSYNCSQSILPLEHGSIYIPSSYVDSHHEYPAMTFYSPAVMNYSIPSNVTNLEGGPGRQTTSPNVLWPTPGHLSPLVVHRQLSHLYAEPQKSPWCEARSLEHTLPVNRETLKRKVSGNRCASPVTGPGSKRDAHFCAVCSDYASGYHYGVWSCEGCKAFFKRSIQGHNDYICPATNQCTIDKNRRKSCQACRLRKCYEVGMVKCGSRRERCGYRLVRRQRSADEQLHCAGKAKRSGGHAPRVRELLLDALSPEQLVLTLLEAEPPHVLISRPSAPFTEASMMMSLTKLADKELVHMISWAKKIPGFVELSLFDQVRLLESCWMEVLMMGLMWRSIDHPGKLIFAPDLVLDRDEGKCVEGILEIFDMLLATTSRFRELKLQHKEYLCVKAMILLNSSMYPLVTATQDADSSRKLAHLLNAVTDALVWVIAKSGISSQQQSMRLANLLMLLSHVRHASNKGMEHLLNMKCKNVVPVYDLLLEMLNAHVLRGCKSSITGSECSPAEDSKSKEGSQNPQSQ
Outline: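 HEK293T cells stably expressing ER beta LBD (aa 310-547) homodimer fragment-complementation reporter, dosed 24 h. Cells formaldehyde-fixed, Draq5-stained; gain in nuclear (agonist) or nuclear plus cytoplasmic (antagonist) fluorescence versus DMSO read by laser scanning cytometry.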

Measured: AC50

Cc1cc(C)c(O)c(C)c1
not listed: [8] | [9]
inactive: all other assays above

O=[N+]([O-])c1ccc(O)cc1
inactive: [1] | [4] | [6] | [7]

CC(C)(C)c1cccc(C(C)(C)C)c1O
active: [2] 78.7 µM | [4] 79.8 µM
inactive: [8] | [1] | [4] | [5] | [6] | [7]

COC(=O)CCCCC(=O)OC
not listed: [2] | [8] | [9]
inactive: all other assays above

CCCCCCCCCCCCCCCS(=O)(=O)Oc1ccccc1
not listed: [4] | [8]
inactive: all other assays above

CCC(C)(C)C1CCC(O)CC1 (stereo not given)
inactive: [1] | [4] | [5] | [6] | [7]
active: [1] 27.5 µM and 24.4 µM

CC(O)C(=O)O (stereo not given)
inactive: [1] | [2] | [3] | [5]

O=C(OCCOCCOC(=O)c1ccccc1)c1ccccc1
not listed: [5] | [8] | [9]
inactive: all other assays above

CCCCCCCCCCCCCC[N+](C)(C)C
active: [1] 69.9 µM
inactive: [6]

CCCCCCCCC(=O)O
inactive: [9] | [1] | [4] | [5]

CC1=C(/C=C/C(C)=C/C=C/C(C)=C/C(=O)O)C(C)(C)CCC1
inactive: [8] | [1] | [6] | [7]

CC[C@H](C)[C@@H](C(=O)O)n1sc2ccccc2c1=O
not listed: [3] | [8]
inactive: all other assays above

CC(C)CCCCCCOC(=O)CCCCC(=O)OCCCCCCC(C)C
not listed: [3] | [8] | [9]
inactive: all other assays above

CCCCC(CC)COC(=O)CCCCC(=O)OCc1ccccc1 (stereo not given)
not listed: [2] | [8]
inactive: all other assays above

Cc1ccc(S(=O)(=O)O)c(C)c1
inactive: [1] | [6] | [7]

CCCCCCCCOC(=O)CCCCCCCCC(=O)OCCCCCCCC
not listed: [3] | [8]
inactive: all other assays above

C=C(C)C(=O)OCCC(F)(F)C(F)(F)C(F)(F)C(F)(F)C(F)(F)C(F)(F)F
active: [1] 12.5 µM
not listed: [8]
inactive: all other assays above

CCc1ccc(CCOc2ccc(CC3SC(=O)NC3=O)cc2)nc1 (stereo not given)
inactive: [9] | [1]
active: [4] 53.6 µM and 57.4 µM | [5] 36.2 µM and 41.7 µM

CC(C)(C)c1ccc(O)c(C(C)(C)C)c1
inactive: [9] | [1] | [6] | [7]

CCCOc1sc(C(=O)N2CCC(c3cc(CN)ccc3F)CC2)c(C)c1Br
inactive: [6] | [7]

c1ccc2cc3c(ccc4ccccc43)cc2c1
inactive: [1] | [2] | [3] | [4] | [5] | [6] | [7]
active: [1] 59.4 µM | [5] 79.7 µM

CCCCOCCO
not listed: [9]
inactive: all other assays above

OC1CCCCC1
inactive: [1] | [5] | [6] | [7]

ClC1=C(Cl)C(Cl)(Cl)C(Cl)=C1Cl
inactive: [9] | [1] | [6] | [7]

CC(O)CO (stereo not given)
not listed: [5] | [9]
inactive: all other assays above

CCCCC(CC)COC(=O)CCCCC(=O)OCC(CC)CCCC (stereo not given)
not listed: [5] | [8]
inactive: all other assays above

COCC(C)O (stereo not given)
inactive: [8] | [1] | [5] | [6] | [7]
